Experiment [1] is described as follows: inhibitors of TNFa-induced NFkB p65 translocation, primary screen, imaging, HUVEC, MLSMR starter and 10KST1 sets (AID 438;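 active = inhibition above 20% together with a positive visual image hit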;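 also: compound added about 3h40 before a 20 min TNFalpha stimulation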;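 as to inhibition: signal is the nuclear over cytoplasmic p65 intensity ratio per well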). The following applies: HUVEC TNFa-induced p65 nuclear translocation; cell count: measured here: nuclei count (cytotoxicity indicator), at 2.08 µM; inhibition: at 2 µM, stronger effect = higher value, 0% TNFa-plus-vehicle, 100% no-TNFa wells.
Experiment [2] in a line: reduction of polyQ htt aggregates in cells – imaging, exon1htt(103Q)mCFP cells, high-content imaging, primary screen (AID 483;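 active = visual image review flags a hit and inhibition of aggregation exceeds 20%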;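 also: compound exposure lasted 3 days before fixation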;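 as to nuclei count: percent of the per-plate median nuclei count of sample wells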). The following applies: exon1htt(103Q)mCFP cell line, aggregate imaging, at 2 µM; inhibition of aggregation: stronger effect = higher value; nuclei count: measured here: cell count, toxicity.
Experiment [3] can be described thus: endothelial E-selectin expression blockers – imaging, HUVEC, immunofluorescence, MLSMR starter and 10KST1 sets, primary screen (AID 487;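 active = visually confirmed hit in the image check and inhibition above 20%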;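 as to inhibition: signal is fraction of cell area covered by stained E-selectin grains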;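 as to nuclei count: 100% = median nuclei count of all wells on the same plate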). The following applies: HUVEC TNFalpha-induced E-selectin immunofluorescence imaging, at 2 µM; inhibition: stronger effect = higher value; nuclei count: measured here: cell number, toxicity.
The target of experiment [4] is Voltage-gated potassium channel subunit beta-2 (Rattus norvegicus) (UniProt P62483). Kind of experiment: inhibitors of rat Kvbeta2 reductase activity – biochemical, NADPH fluorescence, primary screen (AID 622;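 active = fluorescence slope higher than the sample average by over 3 SD, cut at about -0.22 in these data, passing the limit was not always enough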;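 also: slope of raw intensity against log time taken from 70 to 1610 s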). The following applies: recombinant KvBeta, 4-cyanobenzaldehyde reduction, at 10 µM, stronger effect = higher value.
For experiment [5] the target is unchanged. The experiment in a line: enhancers of rat Kvbeta2 NADPH turnover – biochemical, NADPH fluorescence, primary screen (AID 623;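 active = NADPH fluorescence slope more negative than the mean of all samples by about 3 SD, 99.7% confidence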;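 also: fluorescence intensity change per second fitted from 20 to 320 s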). The following applies: Recombinant KvBeta, NADPH fluorescence decrease slope, 10 min; at 10 µM; stronger effect = lower value.
Experiment [6] deals with Alpha-2C adrenergic receptor (Homo sapiens) (UniProt P18825). The experiment in a line: compounds altering alpha2C-coupled GIRK flux – cell-based, HEK293 alpha2C/GIRK1/2, thallium flux, primary screen (AID 624;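 active = fluorescence slope after compound addition differing from the mean of all screened samples at 99.7% confidence, in either direction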;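 also: slope of fluorescence ratio to pre-addition baseline per second over 15 to 24 s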). Conditions: thallium flux BTC fluorescence, at 10 µM, actives lie on both sides.
Experiment [7] in a line: blockers of RIG-like receptor reporter activation – cell-based, Sendai virus stimulus, luciferase, 10K MLSCN set, TLR/RLR signaling modifier project, primary screen (AID 602276).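 Also: firefly luciferase from ISG56 promoter only with Renilla not read in this screen; 0% = Sendai virus plus DMSO and 100% = medium plus DMSO without virus.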 The following applies: HEK293 RL24 IRF3 luciferase reporter, at 10 µM, stronger effect = higher value. (In general: In a reporter assay the amount or activity of a reporter protein is the signal.)
Experiment [8] is described as follows: TLR3 IRF3 reporter activation blockers – cell-based, poly I:C stimulus, luciferase, 10K MLSCN set, primary screen (AID 602277;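 active = inhibition of the reporter signal at or above 50%; inactive = inhibition below 50%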). Conditions: HEK293-TLR3 RL24 IRF3 luciferase reporter, at 10 µM, stronger effect = higher value.

Activity calls are given as the source filed them.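 The calls were made as follows, unless noted: active = inhibition at or above 50% at 10 µM; inactive = inhibition below 50%.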

The inhibition is the drop in the measured response relative to a control, in per cent.

Chain of Alpha-2C adrenergic receptor (Homo sapiens) (P18825 whole entry, looked up): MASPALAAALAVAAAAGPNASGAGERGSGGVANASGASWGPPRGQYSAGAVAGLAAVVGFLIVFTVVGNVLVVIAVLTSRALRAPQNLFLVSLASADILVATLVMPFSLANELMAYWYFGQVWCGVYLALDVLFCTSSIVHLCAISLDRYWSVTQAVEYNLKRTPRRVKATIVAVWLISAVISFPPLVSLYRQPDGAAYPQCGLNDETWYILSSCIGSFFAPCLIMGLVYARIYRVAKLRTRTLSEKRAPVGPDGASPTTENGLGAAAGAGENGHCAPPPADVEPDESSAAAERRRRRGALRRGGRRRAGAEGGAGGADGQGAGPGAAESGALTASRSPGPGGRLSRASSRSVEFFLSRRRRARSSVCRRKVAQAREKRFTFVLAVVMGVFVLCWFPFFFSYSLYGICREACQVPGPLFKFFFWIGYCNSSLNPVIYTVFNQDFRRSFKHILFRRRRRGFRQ
Chain of Voltage-gated potassium channel subunit beta-2 (Rattus norvegicus) (P62483 whole entry, looked up): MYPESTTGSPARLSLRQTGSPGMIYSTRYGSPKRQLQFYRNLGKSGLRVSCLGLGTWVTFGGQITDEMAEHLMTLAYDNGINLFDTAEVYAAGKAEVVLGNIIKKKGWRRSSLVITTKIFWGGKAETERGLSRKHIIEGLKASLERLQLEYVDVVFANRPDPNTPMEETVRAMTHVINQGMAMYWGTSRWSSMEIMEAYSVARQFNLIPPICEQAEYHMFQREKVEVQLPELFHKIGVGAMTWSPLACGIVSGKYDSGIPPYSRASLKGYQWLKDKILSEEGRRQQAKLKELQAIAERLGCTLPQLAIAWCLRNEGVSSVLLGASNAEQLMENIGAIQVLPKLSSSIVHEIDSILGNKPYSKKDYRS

`CSc1cccc(NC(=O)C2CCN(S(=O)(=O)c3ccc(F)cc3)CC2)c1`: the cell count in experiment [1] was 376. The inhibition was -0.2% (inactive) in experiment [1], -69.1% (inactive) in experiment [3], 16.9% (inactive) in experiment [7] and 39.3% (inactive) in experiment [8]. Also, in experiment [2], the inhibition of aggregation is 10.8% (inactive). Also, the nuclei count was found to be 104% in experiment [2] and 115% in experiment [3]. Also, the fluorescence slope in experiment [4] was -0.353 (inactive). Moreover, the NADPH fluorescence slope in experiment [5] is 5.7e-05 (inactive). Moreover, in experiment [6], the slope was 0.00752 (inactive).
In the case of `COC(=O)c1cc(=O)nc2sc(-c3cccs3)nn12`, in experiment [1], the cell count amounted to 349. For the same molecule, the inhibition was 5.5% (inactive) in experiment [1], -73.7% (inactive) in experiment [3], 12.6% (inactive) in experiment [7] and 29.9% (inactive) in experiment [8]. Also, in experiment [2], the inhibition of aggregation was 4.7% (inactive). For the same molecule, the nuclei count turned out to be 100% in experiment [2] and 105% in experiment [3]. The fluorescence slope in experiment [4] was -0.463 (inactive). Moreover, the NADPH fluorescence slope in experiment [5] was -2.2e-05 (inactive). In experiment [6], the slope was 0.006 (inactive).
Consider `COCCCNC(=O)c1c(N)n(-c2cccc(S(N)(=O)=O)c2)c2nc3ccccc3nc12`, for which the cell count in experiment [1] was 245. For the same molecule, the inhibition is 7% (inactive) in experiment [1], 1.4% (inactive) in experiment [3], 10.6% (inactive) in experiment [7] and -0.988% (inactive) in experiment [8]. The inhibition of aggregation in experiment [2] was -15.6% (inactive). For the same molecule, the nuclei count amounted to 98.9% in experiment [2] and 73.3% in experiment [3]. In experiment [4], the fluorescence slope is -0.0132 (inactive). Besides, in experiment [5], the NADPH fluorescence slope was 1.8e-09 (inactive). Also, in experiment [6], the slope is 0.00575 (inactive).
For the molecule `CCOC(=O)NC1(NCc2ccccc2)Oc2ccccc2O1`, the cell count in experiment [1] was found to be 606. Moreover, the inhibition in experiment [1] is -12.3% (inactive); in experiment [3], -140% (inactive); in experiment [7], -5.13% (inactive); in experiment [8], -21.2% (inactive). Further, in experiment [2], the inhibition of aggregation was 9.6% (inactive). Besides, the results for the nuclei count in experiment [2] and in experiment [3] were 95% and 129%, respectively. The fluorescence slope in experiment [4] was -0.509 (inactive). In experiment [5], the NADPH fluorescence slope was 9e-05 (inactive). Besides, in experiment [6], the slope is 0.00513 (inactive).
Regarding `CC(=O)Nc1cccc(Oc2nc(C)cc(C)c2C#N)c1`, the cell count in experiment [1] was 950. Further, the inhibition is 4% (inactive) in experiment [1], -87% (inactive) in experiment [3], 2.68% (inactive) in experiment [7] and 22.3% (inactive) in experiment [8]. In addition, the inhibition of aggregation in experiment [2] is 0.6% (inactive). The nuclei count in experiment [2] was found to be 111%; in experiment [3], 124%. Further, the fluorescence slope in experiment [4] was -0.553 (inactive). In addition, the NADPH fluorescence slope in experiment [5] is -1.7e-05 (inactive). Further, the slope in experiment [6] is 0.00763 (inactive).
Turning to `CC(C)OC(=O)c1cccc(C(=O)O)n1`, the cell count in experiment [1] was 441. The inhibition in experiment [1] was 4.6% (inactive); in experiment [3], -285% (inactive); in experiment [7], 11.6% (inactive); in experiment [8], 12.7% (inactive). Moreover, in experiment [2], the inhibition of aggregation is -5.9% (inactive). The nuclei count in experiment [2] was 92.5%; in experiment [3], 110%. Moreover, the fluorescence slope in experiment [4] is -0.495 (inactive). Also, the NADPH fluorescence slope in experiment [5] was -2.4e-05 (inactive). Moreover, the slope in experiment [6] was 0.00557 (inactive).
With `CCc1ccc2[nH]c(=O)c(C(c3nnnn3CC3CCCO3)N3CCCc4ccccc43)cc2c1` (centres undefined), in experiment [1], the cell count was 339. Moreover, the inhibition in experiment [1] is -8.5% (inactive); in experiment [3], 22.4% (inactive); in experiment [7], 22.7% (inactive); in experiment [8], 32.6% (inactive). Also, the inhibition of aggregation in experiment [2] was 12.7% (inactive). For the same molecule, the nuclei count in experiment [2] turned out to be 87.5%; in experiment [3], 97.3%. In addition, in experiment [4], the fluorescence slope is -0.422 (inactive). Moreover, the NADPH fluorescence slope in experiment [5] was -4.4e-05 (inactive). The slope in experiment [6] is 0.00442 (inactive).
In the case of `N#CC1=C(SCC(=O)c2cc3ccccc3oc2=O)NC(=O)C(C#N)C12CCCC2` (centres undefined), the cell count in experiment [1] was 639. The inhibition in experiment [1] is -36.2% (inactive); in experiment [3] it was -47.7% (inactive); in experiment [7], 23% (inactive); in experiment [8], 31.4% (inactive). For the same molecule, the inhibition of aggregation in experiment [2] is 14.2% (inactive). Moreover, the figures for the nuclei count in experiment [2] and in experiment [3] were 104% and 123%, respectively. Also, the fluorescence slope in experiment [4] was -0.493 (inactive). The NADPH fluorescence slope in experiment [5] was -5.2e-05 (inactive). In experiment [6], the slope is 0.00421 (inactive).
As for `Cc1c(NC(=O)C2CCCCN2S(=O)(=O)c2ccc(Cl)cc2)c(=O)n(-c2ccccc2)n1C` (centres undefined), the cell count in experiment [1] turned out to be 699. Besides, the inhibition is -4.2% (inactive) in experiment [1], 2% (inactive) in experiment [3], 9.42% (inactive) in experiment [7] and -3.63% (inactive) in experiment [8]. In experiment [2], the inhibition of aggregation was -14.5% (inactive). The nuclei count in experiment [2] was 112%; in experiment [3], 109%. For the same molecule, the fluorescence slope in experiment [4] is -0.604 (inactive). For the same molecule, the NADPH fluorescence slope in experiment [5] is 1.8e-05 (inactive). For the same molecule, in experiment [6], the slope was 0.00694 (inactive).
Take `CCc1nc2sc3ccccc3c(=O)c2c(=O)n1Cc1ccco1`: in experiment [1], the cell count worked out at 577. Moreover, the inhibition in experiment [1] is 14.3% (inactive); in experiment [3], 4.8% (inactive); in experiment [7], -14.6% (inactive); in experiment [8], -14.8% (inactive). In addition, the inhibition of aggregation in experiment [2] is -3.1% (inactive). Also, the nuclei count in experiment [2] was found to be 87.2%; in experiment [3], 112%. For the same molecule, the fluorescence slope in experiment [4] is -0.568 (inactive). Also, in experiment [5], the NADPH fluorescence slope was -3.8e-05 (inactive). The slope in experiment [6] was 0.00576 (inactive).
For the molecule `O=C(NCC(F)(F)F)Nc1cccnc1`, the cell count in experiment [1] was determined as 309. The inhibition in experiment [1] is 6.5% (inactive); in experiment [3], -117% (inactive); in experiment [7] it was -2.55% (inactive); in experiment [8], 3.81% (inactive). In addition, the inhibition of aggregation in experiment [2] was -5.6% (inactive). Moreover, the nuclei count in experiment [2] came out at 100%; in experiment [3], 119%. For the same molecule, the fluorescence slope in experiment [4] is -0.318 (inactive). For the same molecule, in experiment [5], the NADPH fluorescence slope was -5.2e-05 (inactive). In addition, the slope in experiment [6] was 0.00372 (inactive).
On to `CCOC(=O)C1CCN(C(=O)c2ccc(Cl)c(Cl)c2)CC1`, for which, in experiment [1], the cell count was found to be 322. Further, the inhibition in experiment [1] was 4.4% (inactive); in experiment [3], -64.6% (inactive); in experiment [7] it was -22.5% (inactive); in experiment [8], -5.49% (inactive). In addition, in experiment [2], the inhibition of aggregation is 7.9% (inactive). Further, the nuclei count in experiment [2] worked out at 83.5%; in experiment [3] it was 110%. In addition, the fluorescence slope in experiment [4] was -0.522 (inactive). For the same molecule, the NADPH fluorescence slope in experiment [5] is 1.1e-05 (inactive). Moreover, the slope in experiment [6] was 0.00596 (inactive).
On to `NC(=O)COC(=O)c1ccc(S(=O)(=O)N2CCCCCC2)cc1`, for which the cell count in experiment [1] is 449. Further, the inhibition in experiment [1] was -7.8% (inactive); in experiment [3], -17.6% (inactive); in experiment [7] it was 11% (inactive); in experiment [8], 14% (inactive). Also, in experiment [2], the inhibition of aggregation was 6.3% (inactive). Moreover, the nuclei count in experiment [2] was 104%; in experiment [3] it was 116%. Also, in experiment [4], the fluorescence slope is -0.348 (inactive). Also, in experiment [5], the NADPH fluorescence slope is -6.2e-05 (inactive). Moreover, in experiment [6], the slope was 0.00701 (inactive).
For the molecule `O=C(COc1ccc(F)cc1Br)N1CCc2ccccc21`, the cell count in experiment [1] turned out to be 414. Besides, the inhibition was -7% (inactive) in experiment [1], -49.2% (inactive) in experiment [3], -38% (inactive) in experiment [7] and -100% (inactive) in experiment [8]. For the same molecule, the inhibition of aggregation in experiment [2] was 5% (inactive). For the same molecule, the nuclei count stood at 105% in experiment [2] and 103% in experiment [3]. The fluorescence slope in experiment [4] was -0.46 (inactive). Besides, the NADPH fluorescence slope in experiment [5] is 9.7e-05 (inactive). In addition, in experiment [6], the slope is 0.0054 (inactive).

(Values after PubChem BioAssay.)
